Screens (PubChem BioAssay)
MBNL1-CUG inh: qHTS Assay for Inhibitors of MBNL1-poly(CUG) RNA binding. Muscleblind-like protein 1 (Homo sapiens), Q9NR56. TR-FRET MBNL1-His/biotin-(CUG)12 binding, 665/545 ratio. Potency, µM (highest dose often 57.5 µM), usual class: inhibitors. 280,000 compounds, 0.036% hits. AID 2675, 2010; active = well fitted inhibition curve with a large enough effect in the signal ratio, with a control signal flat, not every such curve was filed as active; inconclusive = small, poorly fitted or top-dose-only effect, or effect the other way, or a change in a side signal; inactive = no such curve, though single readings can be large or run the other way; the % refers to the signal ratio
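Compound titration spanned 92 nM–58 uM against the MBNL1-His/biotin-(CUG)12 complex. After 60 min at room temperature with 5 nM streptavidin-XL665 and 0.055 ng/ul terbium anti-His, ratiometric 665/545 nm emission (Ex 340 nm) normalized to controls.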
PLK1 PBD block: qHTS for Inhibitors of PLK1-PDB (polo-like kinase 1 - polo-box domain): Primary Screen; Potency, µM, actives largely listed as inhibitors; Plk1 PBD binding of FITC phosphopeptide, fluorescence polarization; 360,000 compounds, 2.8% hits; Serine/threonine-protein kinase PLK1 (Homo sapiens), P53350; note: series mostly up to about 57 µM; nearly all actives have a fitted effect of over 65% in size
KCNH2 WT inh: qHTS for Inhibitors of KCHN2 3.1: Wildtype qHTS; 340,000 compounds, 0.37% hits; Voltage-gated inwardly rectifying potassium channel KCNH2 (Homo sapiens), Q12809; activity change, % at 1.84 µM; U2OS, BacMam KCNH2, thallium flux FluxOr; active compounds read low;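 active = maximum activity change below -70%; inconclusive = maximum activity change between -70% and -50%; inactive = maximum activity change above -50%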
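U2OS cells were transduced with wild-type KCNH2 virus (2.03 x 10^8 / mL) for 4 h at room temperature, then cultured overnight at 37 C. Thallium flux was read with FluxOr dye. Rate constants were normalized to DMSO controls.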
KCNH2 3.1 block: qHTS for Inhibitors of KCHN2 3.1: Mutant qHTS; Potassium voltage-gated channel subfamily H member 2, brain isoform KCNH2 3.1 (human); U2OS KCNH2 3.1, thallium flux FluxOr; active compounds read low; activity change, % (tested at about 1.8 µM); 340,000 compounds, 0.95% hits;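 active = maximum activity change below -70%; inconclusive = maximum activity change from -70% to -50%; inactive = maximum activity change above -50%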;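 note: thallium influx rate constant from kinetic fluorescence after stimulation buffer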
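FluxOr-based Tl+ influx in U2OS cells transduced with KCNH2 3.1 virus; rate constants normalized to DMSO controls.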
CBFb RUNX1 block: qHTS Assay for Compounds Blocking the Interaction Between CBF-beta and RUNX1 for the Treatment of Acute Myeloid Leukemia | Runt-related transcription factor 1 (Homo sapiens) + Core-binding factor subunit beta … | AlphaScreen CBFb-His/RUNX1-biotin binding, biochemical | Potency, µM (titrated, usually from 59.8 µM), actives largely listed as inhibitors | 230,000 tested, under 10 active | AID 1477, 2009
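Proteins preincubated together for 20 min at RT before compound addition; 15 min later, nickel and streptavidin beads were added and left 90 min prior to AlphaScreen measurement.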
VDR inh: Inhibitors of the vitamin D receptor (VDR): qHTS; Vitamin D3 receptor (Homo sapiens), P11473; VDR-SRC2-3 peptide fluorescence polarization, 2 h; Potency, µM, usual class: inhibitors; 400,000 compounds, 0.93% hits; AID 504847, 2011
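Compounds are added to VDR with labelled SRC2-3 coactivator peptide and held 2 h at room temperature. Inhibition of the VDR–peptide interaction is then read as a change in fluorescence polarization.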
Hits are given with their value; - = inactive; ? = inconclusive; . = no result shown. The list is not random: actives were taken first. Their share in the collection is about 3.8%. Unless noted, calls come from the whole dose curve; as a rule, active = well fitted curve in the direction sought with a large enough effect; inconclusive = small, poorly fitted or top-dose-only effect, or another doubt; inactive = no such curve, though single readings can be large; an effect the other way counts as inactive or inconclusive.

SMILES | MBNL1-CUG inh | PLK1 PBD block | KCNH2 WT inh | KCNH2 3.1 block | CBFb RUNX1 block | VDR inh
OC(COCc1ccccc1)CN1CCN(c2ccccc2F)CC1 (centres undefined) | - | - | - | - | - | -
COc1ccc(/C=N/NC(=O)c2ccncc2)cc1CN1CCN(c2ccc(F)cc2)CC1 | - | - | - | -90 | - | -
CC1CC1C(=O)Nc1nc(-c2ccccn2)cs1 (centres undefined) | - | ? | - | - | ? | 79µM
CCCCNC(=O)c1ccc2c(=O)n(-c3ccccc3)c(=O)[nH]c2c1 | . | . | . | . | . | -
COc1ccc(-c2nn(-c3cccc(F)c3)c3c2cnc2cc(OC)c(OC)cc23)cc1 | . | . | . | . | . | -
c1ccc2c(c1)nc(NCc1ccc3c(c1)OCO3)n2CCN1CCOCC1 | - | - | - | - | - | -
Cc1nc2ccc(NC(=O)c3ccccc3)cc2s1 | - | 21µM | - | - | - | -
COC(=O)c1cc(Cl)c(NC(=O)/C=C/c2ccc(Cl)cc2)cc1OC | - | - | - | -80 | - | -
COc1cc(/C=C2\SC(=S)N(CC(=O)O)C2=O)ccc1OS(=O)(=O)c1ccc(C)cc1 | . | 21.2µM | - | - | . | ?
CCCN1CCC(=O)N([C@H](CSc2ccc(OC)cc2)c2ccccc2)CC1 | - | ? | - | -92.6 | - | -
COC(=O)c1c(O)cc(C(C)(C)C)n(-c2ccc(F)cc2)c1=O | - | - | -115.8 | -215.6 | - | -
CC1(C)CC(=O)C(C=NCCCN2CCOCC2)=C(O)C1 | - | 29.9µM | - | - | - | -
COC(=O)c1c(OC)cc2c(c1C)Oc1c(Cl)c(O)c(Cl)c(C)c1C(=O)O2 | . | . | . | . | - | 40µM
CN1CCN(CC(=O)Nc2nnc(-c3cccs3)s2)CC1 | ? | - | - | - | - | -
O=C(O)c1ccccc1C(=O)Nc1nccs1 | - | - | - | - | - | -
CN1C(=O)/C(=C/c2ccc3c(c2)OCO3)N=C1c1ccccc1 | ? | - | - | -122.6 | - | -
CCCC(=O)N1CCN(c2ccc(NC(=O)c3cccs3)cc2)CC1 | - | 23.8µM | - | - | - | -
CSc1nnc(-c2ccco2)c(-c2ccco2)n1 | ? | 26.7µM | - | - | ? | -
COc1cc(C2=N/C(=C\c3ccccc3)C(=O)O2)cc(OC)c1OC | . | . | . | . | - | ?
CC(=O)Nc1ccc(SCC(Cc2ccccc2)N2CCN(CC(C)C)CCC2=O)cc1 (centres undefined) | . | . | . | . | - | -
CC(C)c1ccc(N2C(=O)CSC23C(=O)N(C)c2ccccc23)cc1 (centres undefined) | . | . | . | . | . | -
O=C(O)c1ccccc1NS(=O)(=O)c1ccc(NN=Cc2ccccc2F)c([N+](=O)[O-])c1 | . | 24µM | - | - | . | ?
CCOc1ccc(CCNC(=O)Cn2ncc3c(=O)oc4ccc(C)cc4c32)cc1 | . | . | . | . | . | -
CN(C)c1oc(/C=C/c2ccccc2)nc1C#N | ? | - | -262 | - | - | -
CC(=O)Oc1cc(-c2coc3cc(OC(C)=O)c(OC(C)=O)c(OC(C)=O)c3c2=O)cc(OC(C)=O)c1OC(C)=O | . | . | . | . | . | 17.8µM
Cc1ccc(-n2c(-c3cccc(C)c3)n[nH]c2=S)cc1 | - | - | - | - | - | -
Cc1ccc(CNc2ncnc3ccc(-c4c(C)noc4C)cc23)cc1 | . | . | . | . | - | .
Cc1cc2ccccc2n1CCNC(=O)c1ccc(Br)cc1 | . | . | . | . | . | -
CCOCCn1c(=O)c2c(nc3n2CCN3c2ccc(C)c(C)c2)n(C)c1=O | . | . | . | . | . | -
